In ChEMBL document CHEMBL3988442, “University of Dundee, Small-Polar-MMV Screening Library” (2021):
The campaign covered roughly 69,000 compounds. About 950 (1.4%) showed an effect of 50% or more. Many of the other results were omitted from the sample, so strong results are more common in it than they were.

Each compound was assayed on Mycobacterium tuberculosis (assay: Cornell M. t heat shock assay; further: in the data most compounds retested in dose-response had high values).
Format: functional, organism-based
Parameters: dose or concentration left out as unconfirmed

Structure (SMILES) | Percent Effect [%]
CCNc1ncc(CN(CCN(C)C)Cc2ccc(C)s2)cn1 | 2.161
O=C(NCCc1ccccc1)NCC(O)c1cccs1 (centres undefined) | 20.6
Cc1ccc(CN2CC[C@H]3OCC[C@@H](C(=O)NC4CC4)[C@@H]3C2)o1.O=C(O)C(F)(F)F | -2.405
Cc1oncc1C(=O)N[C@@H]1CN(CC2CC2)C[C@@H]2CCCO[C@@H]21.O=C(O)C(F)(F)F | 28.88
COc1ccc(C(CNS(=O)(=O)c2cn(C)nc2C)N2CCCC2)cc1.Cl (centres undefined) | -8.275
Nc1ncc2c(n1)CN(C1CCCC1)C2=O | 101.8
Cc1nc(C2CCNCC2)cc(N(C)Cc2cc3cc(F)ccc3[nH]2)n1 | 81.43
CCCN(Cc1nc2ccccc2[nH]1)Cc1ccccc1OC | 67.04
Cc1cccc(CN2CCc3onc(Cn4cccc4)c3C2)n1.O=C(O)C(F)(F)F | 14.85
COCCNC(=O)c1cc(-c2cc[nH]n2)n2ccccc12.O=C(O)C(F)(F)F | -6.749
CN(Cc1cccnc1)[C@@H]1CN(C(=O)CC2CC2)[C@@H]2CCCO[C@H]12.O=C(O)C(F)(F)F.O=C(O)C(F)(F)F | -21.3
Cc1cc(NCc2ccc(C#N)cc2)n2nc(C)cc2n1 | -9.847
Cc1cnn(CC2CCCN2Cc2noc(C)n2)c1 (centres undefined) | -1.003
CC(C)N(C)Cc1cn2c(n1)CN(C(=O)Cc1ccccc1)CC2.O=C(O)C(F)(F)F | -8.481
Cc1cccc(CN(Cc2ccccn2)Cc2ncc(C(C)(C)C)o2)c1 | 77.52
CNc1cncc(C2CCCN2Cc2cccc(C)n2)n1 (centres undefined) | 0.9246
COCC1CN(C(=O)Cc2cccs2)Cc2nnn(CC3CC3)c21 (centres undefined) | -31.31
Cc1nc(N2CCCC2)nc2c1CCN(Cc1ccco1)CC2.O=C(O)C(F)(F)F | 66.31
CC(=O)Nc1nc(CN2CCCC2Cn2cc(C)cn2)cs1 (centres undefined) | 69.78
COC(=O)CC(C)(C)CC(=O)N1CCC(C(F)(F)F)CC1 | -1.161
O=C(O)C(F)(F)F.O=C(O)C(F)(F)F.c1cnn(CCCO[C@@H]2CN(C3CCOCC3)[C@@H]3CCCO[C@@H]32)c1 | -22.39
N#Cc1ncn(Cc2c(F)cccc2Cl)n1 | -2.259
O=C(Nc1nc2c(s1)CCC2)NC1CCCC1 | 7.852

Structure (SMILES) | Percent Effect [%]
Cc1cc(C(=O)NCc2ccco2)nn1C | 12.62
Cc1ccc(CN2CCc3c(COCC4CC4)nn(C)c3C2)s1.O=C(O)C(F)(F)F | -29.84
CC(=O)Nc1nc(C(=O)NCc2ccc(N3CCCC3)nc2)cs1 | -13.06
CCCOC1CCCN(c2nc(CC)nc3c2cnn3C)C1 (centres undefined) | 77.82
O=C(O)C(F)(F)F.c1cnc(N2CCOCC3(CN(Cc4cc[nH]n4)CCO3)C2)nc1 (centres undefined) | -18.22
COCC1CC2(CCN(c3cccc(C)n3)CC2)CN1C(C)C.O=C(O)C(F)(F)F.O=C(O)C(F)(F)F (centres undefined) | 24.58
CC(C)N(CCNc1nc(C2CCCC2)nc2c1cnn2C)C(C)C | 102.6
O=C(NC1CCCCC1)c1nnc2ccc(N3CCOCC3)cc2n1 | 8.79
O=C(N[C@H]1CCCC[C@@H]1O)c1ccc(-c2nc3ccccc3[nH]2)cc1 | 47.47
O=C(C1CCCCC1)N1C[C@@H]2CCN(c3cnccn3)C[C@@H]2C1.O=C(O)C(F)(F)F | 23.71
COC(=O)c1cccc(S(=O)(=O)Nc2ncc(C)s2)c1 | 1.16
Cc1ccc2[nH]c(CN(C)Cc3ccccc3C(=O)O)nc2c1 | -3.354
Cl.Cl.O=C(NCc1cncc2c1CCN(C1CCOCC1)C2)c1ccco1 | 7.016
CN1CCCN(C(=O)c2ccc3c(c2)nc(N2CCOCC2)n3C)CC1 | 98.19
OCc1ccc(CN(CCCn2ccnc2)Cc2cccnc2)o1 | 13
O=C(Nc1ccc(F)cc1)C1CCc2ccccc2N1 (centres undefined) | 1.641
COc1cccc(C(NCc2ccc(SC)cc2)c2nccn2C)c1 (centres undefined) | 112.8
CN(C)C(=O)N1C[C@@H]2CC[C@H](C1)N(Cc1nnc(-c3ccco3)o1)C2 | 3.686
CC(C)CCN1C[C@H]2C[C@H](C(=O)Nc3ccccc3)[C@@H](C1)O2.O=C(O)C(F)(F)F | -19.48
CC(C)CC(NCc1ccsc1)c1ccccn1 (centres undefined) | 95.2
O=C(NC1CCCC1)c1nc2c(o1)CN(C(=O)CO)C2 | 10.14
Cl.Cn1nc(C2CCN(C(=O)CCN3CCOCC3)CC2)c2cccnc21 | 0.9946
CC(=O)NCCNc1nc(-c2ccccn2)nc2c1c(C)nn2C | -12.81

Structure (SMILES) | Percent Effect [%]
CC[C@@H]1N(C)CCC[C@]12CCC(=O)N2Cc1ccncc1.O=C(O)C(F)(F)F.O=C(O)C(F)(F)F | -9.742
CCOc1ccc(CN2CC[C@H]3CC[C@@H](C2)N3)cc1CO | -10.09
Cn1ccc(-c2cc(C(=O)N3CCC(O)CC3)c3ccccn23)n1 | 65.18
O=C(O)C(=O)O.c1cc(CN2CCC(c3ccc4c(c3)OCO4)CC2)ccn1 | -9.586
Cc1ccccc1NC(=O)c1cncc(C2CCNCC2)n1.Cl | 27.66
Cc1noc(NC(=O)CCNC(=O)c2ccc(Br)cc2)n1 | -35.97
O=C(O)c1cc(/C=C/c2cccc3ccccc23)ncn1 | -14.83
O=C(CSc1nnc(N2CCNCC2)s1)Nc1ccccc1.O=C(O)C(F)(F)F | -1.012
Cc1ccc(O[C@@H]2C[C@H]3CN(c4ncc(F)cn4)CCN3C2)cc1.O=C(O)C(F)(F)F.O=C(O)C(F)(F)F | 19.77
COc1cc(C(=O)Nc2c(C)noc2C)ccc1C | -2.052
COc1cc(N2C[C@@H]3COC[C@]3(COCc3cccc(C)n3)C2)ncn1.O=C(O)C(F)(F)F.O=C(O)C(F)(F)F | 1.772
Cc1cnn(CC2CN(Cc3nccn3CC(F)(F)F)CCO2)c1 (centres undefined) | -15.97
COc1c(CNC2CCSc3ccc(F)cc32)c(C)nn1C.Cl (centres undefined) | 15.14
CCCC(=O)N1CCC(c2cc3cccnc3c(O)n2)CC1 | -11.07
COCC(=O)Nc1nn(Cc2ccc(F)cc2)cc1Cl | -26.17
COC[C@H]1CC[C@@H]2[C@@H](CCN2Cc2ccccn2)O1.O=C(O)C(F)(F)F.O=C(O)C(F)(F)F | -12.12
COc1ccc(CN2CC(=O)N(c3ccc(C)cc3)CC2C)cc1O (centres undefined) | -4.116
NC(CC1CCCC1)c1ccc(Oc2ccccc2)cc1 (centres undefined) | 102.825
Cc1cnc(CN(C)C2CCN(Cc3nc4ccccc4n3C)C2)o1 (centres undefined) | 96.91
Cc1cnc(C(=O)N2CCC3(CCN3Cc3ccc(F)cc3)C2)cn1.O=C(O)C(F)(F)F (centres undefined) | -3.427
CCN(CC)Cc1ccc(C(=O)N2CCN(CC(C)O)CC2)cc1 (centres undefined) | 9.654
COc1ccc(C(=O)N2CC(=O)N(Cc3cccs3)CC(O)C2)cc1 (centres undefined) | 14.04
COCCN1CCOCC2(C1)CN(C(=O)c1conc1C)CCO2.O=C(O)C(F)(F)F (centres undefined) | 15.5

Structure (SMILES) | Percent Effect [%]
Cc1cc(NCc2cccc(C#N)c2)ccc1C(N)=O | -8.044
CC(=O)N1N=C(c2cccs2)OC1C(=O)NCCc1cccc(Cl)c1 (centres undefined) | 62.85
CC(C)c1nc(N2CCC(N3CCSCC3)CC2)c2cnn(C)c2n1 | -6.323
O=C(c1cc(-c2ccn(CC3CC3)n2)n2ccccc12)N1CCCO1 | 3.9
O=C(CC1CN(Cc2ccccc2)CCO1)NCCN1CCOCC1 (centres undefined) | -41.8
Cc1ccc(CN2CCO[C@H]3[C@H](OCc4cccnc4)CC[C@@H]32)o1.O=C(O)C(F)(F)F.O=C(O)C(F)(F)F | 17.99
O=C(NC1CC2(CCN(CCO)CC2)Oc2ccccc21)c1csnn1 (centres undefined) | 10.49
O=C(O)C(F)(F)F.O=C(O)C(F)(F)F.O=C(O)C(F)(F)F.O=C1CO[C@@H]2CN(Cc3cccnc3)C[C@H]2N1Cc1ccncc1 | -18.69
Cc1ccc(CN(CCCN2CCOCC2)Cc2cncn2C)o1.O=C(O)CC(O)(CC(=O)O)C(=O)O | 7.314
CCCn1cc(-c2ccnc(NC3CCc4ccccc43)n2)c(C)n1 (centres undefined) | 18.89
CCCc1cc(NCCN2CCNC2=O)n2nccc2n1 | -6.778
COc1cc(CN2CC(=O)N(c3ccc(C)cc3)CC2C)cc(OC)c1 (centres undefined) | 23.62
CCN1CCCc2cc(-c3cncn3C(C)CN3CCOCC3)ccc21.Cl (centres undefined) | -27.45
COc1ccc(-c2nnc(SC(C)C(=O)NCC(C)C)[nH]2)c(OC)c1 (centres undefined) | 21.58
CC(C)NC(=O)N1C[C@H](OCc2cccnc2)[C@H]2COC[C@H]21.O=C(O)C(F)(F)F | 2.427
Cc1cnn(CC2CCCN2Cc2nccn2CC(F)(F)F)c1 (centres undefined) | 101.7
O=C(CCc1ccsc1)NCC1CCN(C2CC2)C1 (centres undefined) | -16.29
Cc1cc(C(=O)N2CCN(c3nc4c(C(C)C)cccc4s3)CC2)on1 | -0.7761
O=C(O)C(F)(F)F.O=C1[C@H]2CN(Cc3nccs3)C[C@H]2CN1c1cncnc1 | -2.915
Cc1noc(C)c1CN1CC[C@H]2[C@@H]1CCC(=O)N2CC1CCOCC1.O=C(O)C(F)(F)F | 19.97
